Measured values from ChEMBL document CHEMBL3988442, “University of Dundee, Small-Polar-MMV Screening Library” (2021).

Molecular target: AMP-activated protein kinase, AMPK (Homo sapiens) (UniProt P54646+O43741+P54619+Q9UGJ0+Q9Y478+Q13131+Q9UGI9)
Assay: AMP-dependent Kinase enzyme assay. An in vitro enzyme assay that detects ADP turnover that is directly proportional to AMPK activity. This uses naive AMPK that is activated during the assay with MK-8722
Format: functional
Parameters: scale not given: direction of the effect not stated beside the values
Conditions: 30 µM

| SMILES | Percent Effect [%] |
| --- | --- |
| CCc1nnc(NC(=O)CCN2CC=C(c3cnn(C)c3)CC2)s1 | 7.71 |
| CCc1cccc(NC(=O)CCN2CC=C(c3cnn(C)c3)CC2)c1 | 11.6 |
| O=C(c1nc(=O)[nH]c2ccccc12)N1CCCC2(CCNC2)C1 (stereo not given) | 1.4 |
| CC(C)c1cc(N2CCC3(CCN(C)C3)C2)ncn1 (stereo not given) | -2.38 |
| FC(F)(F)c1nc(C2CCNCC2)no1 | 5.73 |
| Cc1nn(C)c2nc(N3CCCCC3c3cccnc3)sc12 (stereo not given) | -3.14 |
| COc1ccccc1CCN(C)Cc1nc(N)nc(N(C)C)n1 | -4.89 |
| O=C(c1cc2ccccc2[nH]c1=O)N1CCC2(CCCNC2)C1 (stereo not given) | 16.8 |
| O=C1CC2(CCN(Cc3ccc(Cl)s3)C2)C(=O)N1 (stereo not given) | 12.7 |
| COc1ccc(F)cc1C(=O)C1CCCN(Cc2cnc(C)s2)C1 (stereo not given) | 1.8 |
| Cc1nc(C(=O)N[C@H]2COC[C@@H]2N2CCCCC2)cs1 | 4.08 |
| Cc1cccc(CC(=O)N2CCCC(N(C)CCCN(C)C)C2)c1 (stereo not given) | 6.04 |
| CC(=O)Nc1ccc(-c2ccccc2CCN)cc1 | 3.13 |
| NC1(c2nc(C(F)(F)F)cc(=O)[nH]2)CCCCC1 | -5.09 |
| CC(C)NC(=O)[C@H]1CN(Cc2ccccc2)C[C@@H]1C(=O)c1ccccc1 | 7.87 |
| c1cnc(N2C[C@@H]3CC[C@H](C2)N(Cc2ccsc2)C3)nc1 | 8.4 |
| Cc1cc(C(=O)NCC(=O)N2CCOCC2)nn1C(C)(C)C | 8.45 |
| Cc1ccc2c(CC(=O)N(C)CCN(C)C)c(C)[nH]c2c1C | -8.21 |
| CS(=O)(=O)N1C[C@H]2CC[C@@H]1CN(Cc1ccncc1)C2 | 11.6 |
| CNC(=O)[C@@H]1CN(Cc2ccccc2)C[C@H]1C(=O)c1ccc(F)cc1 | 12 |
| CCc1ccc2ncn(Cc3ncc[nH]3)c(=O)c2c1 | 0.257 |
| CCNC(=O)[C@@H]1CN(Cc2ccccc2)C[C@H]1C(=O)c1ccc(F)cc1 | 15.1 |
| COc1ccc(F)cc1C(=O)C1CCCN(Cc2ccc(C)s2)C1 (stereo not given) | 6.05 |
| Cc1cc(Cl)ccc1C(=O)C1CCCN(Cc2cnc(N(C)C)s2)C1 (stereo not given) | 3.99 |

Molecular target: T1, Arginase-2, mitochondrial (Homo sapiens) (UniProt P78540)
T1 sequence (whole entry): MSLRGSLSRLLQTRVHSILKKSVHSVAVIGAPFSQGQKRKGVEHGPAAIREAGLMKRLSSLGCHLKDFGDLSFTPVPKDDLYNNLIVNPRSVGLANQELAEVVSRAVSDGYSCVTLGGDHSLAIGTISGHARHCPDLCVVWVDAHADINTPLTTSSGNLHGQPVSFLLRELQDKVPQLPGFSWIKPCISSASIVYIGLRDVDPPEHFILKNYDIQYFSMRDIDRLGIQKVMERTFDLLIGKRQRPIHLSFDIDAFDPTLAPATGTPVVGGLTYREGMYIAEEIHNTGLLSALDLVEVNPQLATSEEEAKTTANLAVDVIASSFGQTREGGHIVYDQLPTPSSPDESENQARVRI
Assay: in vitro enzyme assay to detect the production of urea directly proportional to the activity of Arginase II; also: in the data most compounds retested in dose-response had high values
Format: functional
Parameters: scale not given: direction of the effect not stated beside the values
Conditions: 30 µM

| SMILES | Percent Effect [%] |
| --- | --- |
| c1ccc(O[C@H]2CO[C@@]3(CCCN(Cc4nccs4)C3)C2)nc1 | -0.54 |
| O=C1CSC(c2ccc(F)c(Cl)c2)c2c(n(C3CCOCC3)[nH]c2=O)N1 (stereo not given) | -0.54 |
| O=C1CSC(c2ccncc2)c2c(n(C3CCOCC3)[nH]c2=O)N1 (stereo not given) | 9.19 |
| CN(Cc1cncnc1)[C@H]1CN(Cc2ccco2)[C@@H]2CCCO[C@@H]21 | 4.87 |
| O=C1CSC(c2ccccc2)c2c(n(C3CCOCC3)[nH]c2=O)N1 (stereo not given) | 5.95 |
| c1ccc(O[C@@H]2CO[C@@]3(CCCN(CC4CCOCC4)C3)C2)nc1 | 8.11 |
| O=C1CSC(c2ccsc2)c2c(n(C3CCCC3)[nH]c2=O)N1 (stereo not given) | 4.87 |
| O=C1CSC(c2ccc(Cl)cc2Cl)c2c(n(C3CCOCC3)[nH]c2=O)N1 (stereo not given) | 8.11 |
| c1ccc(CN2CCC3(CC2)CCN(Cc2cccnc2)C3)nc1 | 8.11 |
| O=C1CSC(c2cccnc2)c2c(n(C3CCOCC3)[nH]c2=O)N1 (stereo not given) | 7.03 |
| O=C(NCc1ccccn1)[C@]12COC[C@H]1CN(Cc1ccsc1)C2 | 5.95 |
| CSc1ccc(C2SCC(=O)Nc3c2c(=O)[nH]n3C2CCOCC2)cc1 (stereo not given) | 8.11 |
| Cn1cc(C2SCC(=O)Nc3c2c(=O)[nH]n3C2CCOCC2)cn1 (stereo not given) | 0.54 |
| Cc1nc(NCC2CC2)nc2c1COCC21CCNC1 (stereo not given) | 8.11 |
| CN(Cc1ccco1)[C@@H]1CN(Cc2cccnc2)[C@@H]2CCCO[C@H]12 | 2.7 |
| O=C1CSC(c2ccc(O)cc2)c2c(n(C3CCOCC3)[nH]c2=O)N1 (stereo not given) | 11.3 |
